# Screens deposited in PubChem BioAssay by National Center for Advancing Translational Sciences (NCATS).
# HPGD block – qHTS Assay for Inhibitors of HPGD (15-Hydroxyprostaglandin Dehydrogenase); 15-hydroxyprostaglandin dehydrogenase [NAD(+)] (Homo sapiens), P15428; purified HPGD, NADH fluorescence kinetic, PGE2 substrate; Potency, µM, hits mostly inhibitors; 150,000 tested, 4.3% active; AID 894, 2007
#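 NADH formation kinetics: reaction with 30 uM PGE2 and 1 mM NAD+ (final), 20 nM enzyme, Tris-HCl pH 8 with Tween 20, after 15 min compound preincubation at room temperature. Fluorescence change, last versus first of five reads.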
# Lamin A splicing – qHTS Assay for Modulators of Lamin A Splicing. HeLa LMNA splicing GFP/RFP minigene ratio, 48 h. 200,000 tested, 0.01% active. Potency, µM (highest dose often 46.1 µM), most hits filed as inhibitors; active means well fitted inhibition curve with a large enough effect in the signal ratio, with a control signal flat, not every such curve was filed as active; inconclusive means small, poorly fitted or top-dose-only effect, or effect the other way, or a change in a side signal; the % refers to the signal ratio
#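 S3 HeLa cells stably expressing lamin A-EGFP splicing minigene plus DsRed2, 600 cells/well, 48 h compound exposure at 37C. Laser-scanning cytometry; analysed as GFP (500-530 nm)/RFP (575-640 nm) total intensity ratio; 0.5% DMSO vehicle.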
# ALDH1A1 inh – qHTS Assay for Inhibitors of Aldehyde Dehydrogenase 1 (ALDH1A1); Aldehyde dehydrogenase 1A1 (Homo sapiens), P00352; Purified ALDH1A1, NADH fluorescence, propionaldehyde substrate; Potency, µM (doses to about 75.3 µM), actives largely listed as inhibitors; 220,000 tested, 7.3% active; AID 1030, 2008
# Target sequence (P00352 whole entry, looked up): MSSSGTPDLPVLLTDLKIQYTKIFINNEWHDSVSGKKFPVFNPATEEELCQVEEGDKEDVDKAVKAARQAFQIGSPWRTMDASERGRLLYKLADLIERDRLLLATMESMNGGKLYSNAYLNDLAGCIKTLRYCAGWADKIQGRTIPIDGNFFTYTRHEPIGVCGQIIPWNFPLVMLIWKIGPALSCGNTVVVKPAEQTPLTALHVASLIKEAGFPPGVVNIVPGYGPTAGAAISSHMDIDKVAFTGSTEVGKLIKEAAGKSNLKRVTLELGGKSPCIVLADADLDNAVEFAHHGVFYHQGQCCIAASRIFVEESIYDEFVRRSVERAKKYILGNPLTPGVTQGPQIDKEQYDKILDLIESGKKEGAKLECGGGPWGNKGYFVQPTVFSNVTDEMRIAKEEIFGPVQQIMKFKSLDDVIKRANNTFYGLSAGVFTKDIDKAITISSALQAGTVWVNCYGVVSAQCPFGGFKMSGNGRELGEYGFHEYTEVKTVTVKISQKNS
# KDM4E inh – qHTS Assay for Inhibitors of Human Jumonji Domain Containing 2E (JMJD2E); JMJD2E catalytic domain, FDH-coupled NADH fluorescence (FDH is formaldehyde dehydrogenase); Potency, µM (top dose mostly 57.1 µM), actives largely listed as inhibitors; AID 2147, 2009; 230,000 tested, 1.6% active; further: nearly all actives have a fitted effect of over 50% in size
# HttQ103 aggreg – qHTS Multiplex Assay to Identify Dual Action Probes in a Cell Model of Huntington: Aggregate Formation (GFP) | PC12 HttQ103-GFP aggregates, Acumen cytometry, 40 h | Potency, µM (series often up to 46.1 µM), usual class: inhibitors | 220,000 tested, 1.1% active; active means well fitted curve in the direction sought with a large enough effect; inconclusive means small, poorly fitted or top-dose-only effect, or another doubt; inactive means no such curve, though single readings can be large; an effect the other way counts as inactive or inconclusive; further: nearly all actives have a fitted effect of over 60% in size
#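 Aggregate formation scored by laser-scanning cytometer (488 excitation, 500–530 emission) in lysed PC12 cells expressing Q103-GFP after 100 nM tebufenozide induction; library tested in dose series, with ATPLite reagent added in the multiplex.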
# HTT ATP protect – qHTS Multiplex Assay to Identify Dual Action Probes in a Cell Model of Huntington: Cytoprotection (ATP) | PC12 HTT-Q103 induced, cytoprotection, ATP luminescence, 40 h | Potency, µM (highest dose often 56.4 µM), usual class: activators | 230,000 tested, 0.14% active; active means well fitted curve in the direction sought with a large enough effect; inconclusive means small, poorly fitted or top-dose-only effect, or another doubt; inactive means no such curve, though single readings can be large; an effect the other way counts as inactive or inconclusive; further: nearly all actives have a fitted effect of over 45% in size
#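 Quantitative HTS on tebufenozide-induced (100 nM) PC12 cells expressing HTTQ103 exon 1–GFP; compounds tested as a concentration series; survival measured via cellular ATP.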
# Hits are given with their value; . = inactive; ? = inconclusive; / = no result given; ! = repeats disagree; [ ] = remark or other dose. Only some compounds are listed: those with a hit (about 9.2% of all), similar ones and a draw of the others. Unless noted, the call rests on the fitted dose curve; in most records, active means well fitted inhibition curve with a large enough effect (not every such curve was filed as active); inconclusive means small, poorly fitted or top-dose-only effect, or another doubt; inactive means no such curve, though single readings can be large or run the other way.
SMILES,HPGD block,Lamin A splicing,ALDH1A1 inh,KDM4E inh,HttQ103 aggreg,HTT ATP protect
O=C(CN1C(=O)S/C(=C/c2cccs2)C1=O)N1CCOCC1,.,.,.,.,.,.
COc1cc(C2NC(C(=O)O)CS2)ccc1OCc1ccccc1C#N (configuration not stated),.,.,8.9µM,.,.,.
CCOc1cccc(OCCCCN2CCOCC2)c1,.,.,?,?,?,.
COc1ccc(OC)c2c1sc(=NC(=O)C1COc3ccccc3O1)n2C (configuration not stated),/,/,/,.,.[9.22 µM],.[10 µM]
Cc1ccc(-n2c(SCC(=O)N3CCOCC3)nnc2-c2ccncc2)cc1C,/,/,/,.,.[9.22 µM],.[10 µM]
O=C(NC(=S)Nc1ccc(Cc2ccncc2)cc1)c1ccc(F)cc1,/,.,20µM,.,?,.
COc1ccc(S(=O)(=O)N2CCCCC2)cc1NC(=O)c1ccc([N+](=O)[O-])o1,/,?,3.16µM,.,.,.
C[C@H]1C=C2C=C[C@H](C)[C@H](CC[C@@H]3C[C@@H](O)CC(=O)O3)[C@H]2[C@@H](OC(=O)[C@@H](C)CCO)C1,.,/,?,.,/,.[1.9 µM]
O=C(CSc1nc(-c2ccco2)cc(C(F)(F)F)n1)Nc1ccc(C(=O)N2CCOCC2)cc1,22.4µM,.,.,.,.,.[10 µM]
COc1ccc(C)cc1NC(=O)C1CCCN(S(=O)(=O)c2ccc3c(c2)CCCN3C(C)=O)C1 (configuration not stated),/,.,/,/,/,/
Cc1ccc(C(=O)Oc2csc(=S)n2C(=O)c2ccc(C)cc2)cc1,5µM,.,3.5µM,?,.,.
Cc1ccc2nc(SCC3CCCCO3)[nH]c2c1 (configuration not stated),/,/,/,.,.[9.22 µM],.[10 µM]
C[C@H](CCCC(C)(C)O)[C@H]1CC[C@H]2[C@@H]3CC=C4C[C@@H](O)CC[C@]4(C)[C@H]3CC[C@]12C,/,/,/,/,.,.
CCOc1ccc(C(=O)NCC(c2ccc(Cl)cc2)N2CCCCC2)cc1 (configuration not stated),/,.,/,/,/,/
O=C(CN(Cc1ccco1)C(=O)CNS(=O)(=O)c1ccccc1)NC1CCCCC1,.,.,.,.,.[9.22 µM],.
CC(=O)c1ccccc1Oc1nc(CN2CCOCC2)nc2scc(-c3cccs3)c12,.,.,22µM,?,.,.[0.074 µM]
CCOc1ccc(N2C(=O)CC(NCCNc3ccc([N+](=O)[O-])cn3)C2=O)cc1 (configuration not stated),/,.,0.89µM,.,.,.
COc1ccc(-c2ccc(CNCCCSc3nnnn3C)o2)cc1Cl,/,.,/,/,/,/
Cc1cnc(C(=O)Nc2ccc(F)cc2)cn1,.,.,32µM,.,.,.
Cc1cc(CNC(=S)Nc2cccc(Cl)c2Cl)nn1C,/,/,.,.,.,.
CN1C(=S)SC(C)(NO)C1(C)C (configuration not stated),.,.,0.794µM,.,.,.[0.074 µM]
COc1cccc(Cn2c(=O)c(CCc3ccccc3)nc3cncnc32)c1,/,?,.,/,/,.
COc1cccc(-n2nnnc2SCC(=O)Nc2ccc3c(c2)OCCO3)c1,.,.,.,.,.[9.22 µM],.
COC(=O)CCCCCN1C(=O)/C(=C\c2ccncc2)SC1=S,/,/,25.1µM,.,.[9.22 µM],.[10 µM]
O=C(Nc1cccc(Cl)c1)Nc1ccccc1-n1ccnc1,/,/,.,.,.[9.22 µM],.[10 µM]
SMILES,HPGD block,Lamin A splicing,ALDH1A1 inh,KDM4E inh,HttQ103 aggreg,HTT ATP protect
COC(=O)c1ccc(CN2CCN(CC=C(C)C)C(CCO)C2)cc1 (configuration not stated),/,.,20µM,.,.[9.22 µM],.[10 µM]
CN(/C=C/C(=C/C=[N+](C)c1ccccc1)OCCCS(=O)(=O)[O-])c1ccccc1,/,.,/,.,.,.
COc1cc2nc(N3CCN(C(=O)C4CCCO4)CC3)nc(N)c2cc1OC (configuration not stated),?,?,?,28.2µM,.,.[0.074 µM]
CCNC(=O)/C=C1\NC(C)(C)Cc2c1ccc1ccccc21,.,.,.,.,.,.
NCCCC(N)CC(=O)NCC1NC(=O)C(CO)NC(=O)C(N)CNC(=O)C(C2CCN=C(N)N2)NC(=O)/C(=C/NC(N)=O)NC1=O (configuration not stated),/,/,/,/,.,.
NC(=O)COC(=O)[C@@H]1CC(O)CN1S(=O)(=O)c1ccc2c(c1)OCCO2 (some centres not stated),/,/,/,.,.[9.22 µM],.[10 µM]
CCCN1CCC(NC(=O)Nc2ccc(Br)cc2)CC1,/,.,.,.,.[9.22 µM],.
CN(C1CCCCC1)S(=O)(=O)c1ccc(NC(=S)NC(=O)c2cccs2)cc1,.,?,22.4µM,.,?,.
COc1cc(NC(=O)COCc2cc(-c3ccc4c(c3)OCO4)on2)c(OC)cc1Cl,/,.,/,/,/,/
COc1cccc(-c2nc(-c3ccc4c(c3)NC(=O)CO4)cs2)c1,/,/,20µM,.,.,.
COc1ccc(C(=O)NCCc2csc(-c3ccc(Cl)cc3)n2)c(OC)c1,/,.,/,/,/,/
CCN(CC)CCOC(=O)C1(c2ccc([N+](=O)[O-])cc2)CCCC1,.,?,.,.,/,0.32µM!
O=C(O)c1ccc(COc2ccccc2/C=C2\NC(=O)N(Cc3ccccc3F)C2=O)cc1,/,/,?,.,.,.[10 µM]
Cc1ccc(C2=Nc3ccccc3NC(C)(c3ccc(C)o3)C2)o1 (configuration not stated),.,.,22µM,?,.,.[0.074 µM]
CCN(CC)c1ccc(/C=N/NC(=S)NC)c(O)c1,/,/,?,?,.,.
COCCn1c(SCC(=O)c2ccc3c(c2)OCCO3)nnc1-c1ccoc1C,.,?,20µM,.,?,.[10 µM]
CC1CCN(C(=S)c2ccc(N(C)C)cc2)CC1,/,/,13µM,.,?,.
CCC(=O)Nc1nc2ccc(S(C)(=O)=O)cc2s1,.,.,.,.,.,.[10 µM]
Nc1nn2c(C(F)(F)F)cc(=O)[nH]c2c1N=Nc1cccc(F)c1,/,.,.,?,.,.[10 µM]
O=[N+]([O-])c1ccc2[nH]c(O)c(N=NC(=S)NCC3CCCO3)c2c1 (configuration not stated),.,?,0.79µM,.,.,.[10 µM]
CC1Cc2ccccc2N1C(=O)CSc1nnc(Cn2nnc3ccccc32)n1C (configuration not stated),.,?,10µM,.,.,.[10 µM]
CC(=C\c1ccccc1)/C=C1/SC(=S)N(C(C(=O)O)C(C)C)C1=O (configuration not stated),/,?,.,.,.,.
C(=C\CSc1nnnn1-c1ccccc1)/CSc1nnnn1-c1ccccc1,?,?,0.1µM,.,.,.
